Active and inactive are the calls of the source. How the source made its calls: active means hit-call score of the fitted dose curve at least 0.9, where 1 is the maximum; inactive means score below 0.9.
Experiments:
[1] = target: Bile acid receptor (Homo sapiens) (UniProt Q96RI1); test: ATG_IR1_CIS: Attagene CIS-FACTORIAL HepG2 Assay for human Nuclear Receptor Subfamily 1 Group H Member 4 (NR1H4), IR1 submotif (AID 2282946); details: IR1 reporter transcription, actives raise or lower the signal
Outline: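 Readout: reporter transcript levels by RT-PCR with fluorescent capillary electrophoresis, from HepG2 cells transiently transfected with multiplexed cis-regulated reporters and dosed 24 h. Gain- or loss-of-signal fitted versus DMSO negative control.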

[2] = ATG_GRE_CIS: Attagene CIS-FACTORIAL HepG2 Assay for human Glucocorticoid Response Elements (GRE) (AID 2282947); details: HepG2 GRE cis-reporter, Attagene multiplex mRNA; actives raise or lower the signal
Outline: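 Cells (HepG2) bearing transfected cis-promoter reporter transcription units were treated with chemical for 24 hours. Reporter mRNA was measured via RT-PCR with capillary electrophoresis, and activity was fitted in both directions relative to DMSO.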

[3] = ATG_M_32_CIS: Attagene CIS-FACTORIAL HepG2 Assay for M32 Transcription Factor (Internal Marker) (AID 2282949); details: HepG2 Attagene cis-factorial M32 reporter, mRNA; actives raise or lower the signal;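 further: background control marker of the multiplexed CIS panel rather than a real target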
Outline: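 HepG2 transfectants (cis-regulated reporter transcription units) dosed 24 h. Reporter mRNA by RT-PCR plus CE, analysed as gain or loss relative to DMSO.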

[4] = ATG_M_06_CIS: Attagene CIS-FACTORIAL HepG2 Assay for M06 Transcription Factor (Internal Marker) (AID 2282950); details: HepG2 Attagene CIS-FACTORIAL M06 internal marker reporter; actives raise or lower the signal
Outline: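 Cells (HepG2, transiently carrying cis-driven reporter units) receive chemical for 24 h before RNA isolation. Reporter cDNA is PCR-amplified, FAM-labelled by primer extension, HpaI-digested and sized on a capillary analyser.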

[5] = target: Hypoxia-inducible factor 1-alpha (Homo sapiens) (UniProt Q16665); test: ATG_HIF1a_CIS: Attagene CIS-FACTORIAL HepG2 Assay for human Hypoxia Inducible Factor 1 (HIF1A) (AID 2282951); details: HepG2 Attagene cis-factorial HIF1a reporter transcription; actives raise or lower the signal
Chain of Hypoxia-inducible factor 1-alpha (Homo sapiens) (Q16665 whole entry, looked up): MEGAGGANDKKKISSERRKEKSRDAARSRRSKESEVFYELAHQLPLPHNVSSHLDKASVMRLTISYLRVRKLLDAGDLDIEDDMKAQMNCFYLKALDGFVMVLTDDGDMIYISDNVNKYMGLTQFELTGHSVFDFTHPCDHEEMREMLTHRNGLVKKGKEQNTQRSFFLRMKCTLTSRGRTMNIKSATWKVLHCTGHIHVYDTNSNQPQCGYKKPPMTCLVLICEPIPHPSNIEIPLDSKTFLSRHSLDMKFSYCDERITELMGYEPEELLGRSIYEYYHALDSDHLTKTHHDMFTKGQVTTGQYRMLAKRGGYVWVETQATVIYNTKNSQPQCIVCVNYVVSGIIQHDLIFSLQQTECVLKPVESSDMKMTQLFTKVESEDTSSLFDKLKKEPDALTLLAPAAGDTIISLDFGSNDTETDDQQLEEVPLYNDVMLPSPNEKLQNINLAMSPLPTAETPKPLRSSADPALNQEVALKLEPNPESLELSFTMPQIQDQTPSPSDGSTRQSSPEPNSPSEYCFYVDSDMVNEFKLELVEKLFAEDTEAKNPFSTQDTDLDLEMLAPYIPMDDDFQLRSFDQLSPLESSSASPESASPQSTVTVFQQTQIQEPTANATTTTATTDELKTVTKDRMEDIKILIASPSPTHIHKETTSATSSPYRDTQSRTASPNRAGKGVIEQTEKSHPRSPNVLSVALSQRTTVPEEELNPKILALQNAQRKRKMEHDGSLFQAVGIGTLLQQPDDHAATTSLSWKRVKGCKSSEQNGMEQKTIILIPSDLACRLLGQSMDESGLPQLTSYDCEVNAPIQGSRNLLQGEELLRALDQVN
Outline: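 Endogenous-TF cis reporter readout, human HepG2 cells, 24 h incubation; mRNA detected via RT-PCR and capillary electrophoresis fluorescence; DMSO-normalised bidirectional fitting.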

[6] = target: Hepatocyte nuclear factor 6 (Homo sapiens) (UniProt Q9UBC0); test: ATG_HNF6_CIS: Attagene CIS-FACTORIAL HepG2 Assay for human Hepatocyte Nuclear Factor 6 (HNF6) (AID 2282952); details: HepG2 Attagene cis-factorial HNF6 reporter transcription; actives raise or lower the signal
Chain of Hepatocyte nuclear factor 6 (Homo sapiens) (Q9UBC0 whole entry, looked up, the tested form may be a part): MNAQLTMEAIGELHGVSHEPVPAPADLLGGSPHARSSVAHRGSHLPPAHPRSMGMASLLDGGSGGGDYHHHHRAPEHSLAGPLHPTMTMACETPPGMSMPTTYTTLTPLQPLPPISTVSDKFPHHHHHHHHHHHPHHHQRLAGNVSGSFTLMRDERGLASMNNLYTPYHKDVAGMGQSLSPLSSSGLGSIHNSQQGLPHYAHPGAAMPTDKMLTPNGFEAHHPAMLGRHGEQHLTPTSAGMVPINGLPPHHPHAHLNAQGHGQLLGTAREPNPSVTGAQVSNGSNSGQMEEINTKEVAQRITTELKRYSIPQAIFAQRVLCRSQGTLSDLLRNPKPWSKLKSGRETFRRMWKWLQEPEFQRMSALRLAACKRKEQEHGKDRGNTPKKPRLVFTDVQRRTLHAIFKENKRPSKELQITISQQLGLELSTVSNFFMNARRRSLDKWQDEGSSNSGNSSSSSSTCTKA
Outline: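 Readout: fluorescent reporter-transcript fragments resolved by capillary electrophoresis after RT-PCR, reflecting endogenous factor activity in transfected HepG2. Exposure 24 h. Gain or loss of signal fitted bidirectionally against DMSO.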

[7] = target: Heat shock factor protein 1 (Homo sapiens) (UniProt Q00613); test: ATG_HSE_CIS: Attagene CIS-FACTORIAL HepG2 Assay for human Heat Shock Transcription Factor 1 (HSE) (AID 2282953); details: HepG2 HSE cis-reporter, Attagene RNA transcription; actives raise or lower the signal
Chain of Heat shock factor protein 1 (Homo sapiens) (Q00613 whole entry, looked up): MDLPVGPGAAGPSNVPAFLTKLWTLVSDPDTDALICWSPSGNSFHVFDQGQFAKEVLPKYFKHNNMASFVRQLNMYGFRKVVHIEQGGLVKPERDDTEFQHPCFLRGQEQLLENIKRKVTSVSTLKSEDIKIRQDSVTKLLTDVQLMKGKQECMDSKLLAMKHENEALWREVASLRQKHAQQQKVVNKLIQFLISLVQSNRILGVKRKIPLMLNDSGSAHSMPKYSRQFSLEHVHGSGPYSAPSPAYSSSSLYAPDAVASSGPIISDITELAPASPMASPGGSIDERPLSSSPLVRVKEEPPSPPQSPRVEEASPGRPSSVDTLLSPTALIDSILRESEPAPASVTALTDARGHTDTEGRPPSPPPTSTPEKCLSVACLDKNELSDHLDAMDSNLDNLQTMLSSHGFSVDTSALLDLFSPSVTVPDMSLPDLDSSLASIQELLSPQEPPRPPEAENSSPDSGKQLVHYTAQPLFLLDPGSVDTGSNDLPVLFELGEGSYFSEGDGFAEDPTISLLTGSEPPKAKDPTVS
Outline: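 Liver-derived HepG2 cells carry transiently introduced multiple reporter units governed by cis promoters. Reporter RNA measured 24 h post-dose through reverse transcription, PCR amplification, fluorescent labelling and capillary electrophoresis, normalised to DMSO.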

[8] = ATG_MRE_CIS: Attagene CIS-FACTORIAL HepG2 Assay for human Metal Responsive Element (MRE) (AID 2282954); details: HepG2 MRE cis-reporter transcription, Attagene multiplex; actives raise or lower the signal
Outline: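 Cells were transfected with cis-promoter reporter transcription units, then dosed for 24 h. RNA was reverse-transcribed, amplified, fluorescently labelled and resolved by capillary electrophoresis, and activity was fitted in both directions relative to DMSO.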

[9] = ATG_PBREM_CIS: Attagene CIS-FACTORIAL HepG2 Assay for human Phenobarbital-responsive Enhancer Module (PBREM) (AID 2282955); details: HepG2 PBREM cis-reporter, Attagene multiplexed transcription; actives raise or lower the signal
Outline: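 Readout: reporter mRNA, fluorescent RT-PCR fragments separated by capillary electrophoresis. System: HepG2 transiently transfected with cis-regulated reporter units. Exposure: 24 h. Analysis: bidirectional, DMSO baseline.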

[10] = target: Paired box protein Pax-6 (Homo sapiens) (UniProt P26367); test: ATG_Pax6_CIS: Attagene CIS-FACTORIAL HepG2 Assay for human Paired Box 6 (PAX6) (AID 2282956); details: HepG2 CIS-FACTORIAL PAX6 reporter transcription, RNA readout; actives raise or lower the signal
Chain of Paired box protein Pax-6 (Homo sapiens) (P26367 whole entry, looked up): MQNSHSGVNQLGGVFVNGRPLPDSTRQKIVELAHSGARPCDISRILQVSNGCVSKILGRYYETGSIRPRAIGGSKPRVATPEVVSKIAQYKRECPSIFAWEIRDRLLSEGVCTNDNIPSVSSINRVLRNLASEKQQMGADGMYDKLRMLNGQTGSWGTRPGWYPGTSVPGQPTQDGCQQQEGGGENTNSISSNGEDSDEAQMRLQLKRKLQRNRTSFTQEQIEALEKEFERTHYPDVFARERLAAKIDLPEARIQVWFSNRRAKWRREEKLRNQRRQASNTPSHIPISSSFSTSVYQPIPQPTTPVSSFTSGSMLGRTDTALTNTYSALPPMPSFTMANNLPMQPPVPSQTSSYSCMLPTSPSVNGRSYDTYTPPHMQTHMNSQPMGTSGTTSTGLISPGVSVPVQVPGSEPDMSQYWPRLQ
Outline: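 Values derive from bidirectional curve fitting of reporter mRNA signal relative to DMSO. HepG2 cells bearing transfected cis-regulated MRTUs were exposed for 24 h; transcripts were read by RT-PCR and capillary electrophoresis.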

[11] = ATG_PXRE_CIS: Attagene CIS-FACTORIAL HepG2 Assay for human Pregnane X Receptor Element (PXRE) (AID 2282957); details: HepG2 Attagene CIS-FACTORIAL PXRE reporter, mRNA; actives raise or lower the signal
Outline: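 Read-out: fluorescence of reporter-specific RT-PCR products resolved by capillary electrophoresis, fitted bidirectionally relative to DMSO. Human HepG2 liver cells carried transfected cis-promoter reporter units and were exposed to chemicals for 24 h.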

[12] = ATG_RORE_CIS: Attagene CIS-FACTORIAL HepG2 Assay for human RAR-related Orphan Receptor Element (RORE) (AID 2282959); details: HepG2 Attagene cis-factorial RORE reporter, mRNA; actives raise or lower the signal
Outline: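 Measured here: transcript induction of a cis-regulated reporter in HepG2 cells transiently transfected via FuGene 6. After 24 h, RNA was processed by RT-PCR and fluorescent capillary electrophoresis; DMSO defined baseline activity.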

[13] = target: Transcription factor Sp1 (Homo sapiens) (UniProt P08047); test: ATG_Sp1_CIS: Attagene CIS-FACTORIAL HepG2 Assay for human Specificity Protein 1 (Sp1) (AID 2282961); details: HepG2 Sp1 cis-reporter transcription, actives raise or lower the signal
Chain of Transcription factor Sp1 (Homo sapiens) (P08047 whole entry, looked up): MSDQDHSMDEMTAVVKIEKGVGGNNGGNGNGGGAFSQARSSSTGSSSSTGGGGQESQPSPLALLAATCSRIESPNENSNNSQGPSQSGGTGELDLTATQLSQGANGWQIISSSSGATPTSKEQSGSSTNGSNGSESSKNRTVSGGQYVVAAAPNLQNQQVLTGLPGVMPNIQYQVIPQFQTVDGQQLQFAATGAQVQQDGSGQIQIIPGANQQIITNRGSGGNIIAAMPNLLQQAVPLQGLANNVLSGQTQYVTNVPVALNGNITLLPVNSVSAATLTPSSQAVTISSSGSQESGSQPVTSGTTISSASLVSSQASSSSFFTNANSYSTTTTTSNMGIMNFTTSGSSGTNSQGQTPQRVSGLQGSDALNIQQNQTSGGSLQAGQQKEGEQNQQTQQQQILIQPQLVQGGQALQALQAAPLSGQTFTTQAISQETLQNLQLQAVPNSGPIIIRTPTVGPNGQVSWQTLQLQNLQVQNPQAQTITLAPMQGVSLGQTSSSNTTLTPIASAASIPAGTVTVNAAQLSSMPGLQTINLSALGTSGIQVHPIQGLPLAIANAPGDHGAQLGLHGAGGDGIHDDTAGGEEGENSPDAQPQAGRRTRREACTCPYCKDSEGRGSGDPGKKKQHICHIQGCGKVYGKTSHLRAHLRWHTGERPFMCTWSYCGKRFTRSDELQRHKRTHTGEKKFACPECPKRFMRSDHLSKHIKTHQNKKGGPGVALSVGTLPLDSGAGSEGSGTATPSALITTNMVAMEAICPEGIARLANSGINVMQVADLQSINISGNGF
Outline: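 After transient transfection of HepG2 cells with cis-promoter reporter units and 24 h chemical treatment, reporter transcripts were quantified by RT-PCR and capillary electrophoresis fluorescence. Gain- and loss-of-signal fitted against DMSO.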

[14] = ATG_SREBP_CIS: Attagene CIS-FACTORIAL HepG2 Assay for human Sterol Regulatory Element Binding (SREBP) (AID 2282962); details: HepG2 Attagene cis-factorial SREBP reporter, mRNA; actives raise or lower the signal
Outline: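 Values derive from bidirectional curve fitting with DMSO as baseline. The underlying measurement is reporter mRNA from cis-element-regulated units in transiently transfected HepG2, quantified by RT-PCR and capillary electrophoresis after 24 h exposure.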

[15] = target: Signal transducer and activator of transcription 3 (Homo sapiens) (UniProt P40763); test: ATG_STAT3_CIS: Attagene CIS-FACTORIAL HepG2 Assay for human Signal Transducer and Activator of Transcription 3 (STAT3) (AID 2282963); details: HepG2, Attagene cis-factorial STAT3 reporter transcription; actives raise or lower the signal
Chain of Signal transducer and activator of transcription 3 (Homo sapiens) (P40763 whole entry, looked up): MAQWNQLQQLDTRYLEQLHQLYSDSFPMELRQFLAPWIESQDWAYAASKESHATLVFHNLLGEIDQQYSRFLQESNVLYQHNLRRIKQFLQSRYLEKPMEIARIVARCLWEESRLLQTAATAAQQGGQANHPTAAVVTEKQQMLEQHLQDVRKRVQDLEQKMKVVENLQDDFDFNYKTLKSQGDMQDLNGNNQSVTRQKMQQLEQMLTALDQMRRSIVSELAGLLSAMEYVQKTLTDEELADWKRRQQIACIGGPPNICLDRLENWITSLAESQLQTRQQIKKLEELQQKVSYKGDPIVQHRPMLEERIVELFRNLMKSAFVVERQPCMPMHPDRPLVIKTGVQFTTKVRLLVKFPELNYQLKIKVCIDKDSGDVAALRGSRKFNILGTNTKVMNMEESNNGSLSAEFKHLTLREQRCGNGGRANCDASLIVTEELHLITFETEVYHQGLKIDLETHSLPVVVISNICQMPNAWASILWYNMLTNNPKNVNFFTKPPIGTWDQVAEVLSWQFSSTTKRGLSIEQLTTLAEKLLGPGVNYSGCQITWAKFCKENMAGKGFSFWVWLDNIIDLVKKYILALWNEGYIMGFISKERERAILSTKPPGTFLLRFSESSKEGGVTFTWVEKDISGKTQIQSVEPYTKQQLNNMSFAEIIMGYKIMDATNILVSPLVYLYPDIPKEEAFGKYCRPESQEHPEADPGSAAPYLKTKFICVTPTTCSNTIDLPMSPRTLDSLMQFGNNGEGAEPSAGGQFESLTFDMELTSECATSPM
Outline: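 HepG2, MRTU-transfected, 24 h dosing. RNA → RT → PCR → FAM label → HpaI → CE. Bidirectional fit vs DMSO.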

[16] = ATG_TA_CIS: Attagene CIS-FACTORIAL HepG2 Assay for human TA Basal Promoter (AID 2282964); details: HepG2 Attagene CIS-factorial TA basal promoter reporter; actives raise or lower the signal
Outline: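 Background internal-marker endpoint from a 52-component HepG2 cis-reporter panel. Cells treated 24 h; reporter transcripts quantified via RT-PCR and CE fluorescence against DMSO baseline.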

[17] = ATG_TCF_b_cat_CIS: Attagene CIS-FACTORIAL HepG2 Assay for human T-Cell-Factor with beta-catenin (TCF/b-cat) (AID 2282965); details: HepG2 TCF/beta-catenin cis-reporter transcription, actives raise or lower the signal
Outline: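 In this cis-format system, transfected HepG2 cells report endogenous transcription factor activity. Readout after 24 h exposure is reporter transcript abundance from RT-PCR and capillary electrophoresis, analysed for gain or loss of signal versus DMSO.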

[18] = ATG_PPRE_CIS: Attagene CIS-FACTORIAL HepG2 Assay for human Peroxisome Proliferator-activated Response Element (PPRE) (AID 2282958); details: HepG2 PPRE cis-element reporter, Attagene transcription factor profiling; actives raise or lower the signal
Outline: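 After human HepG2 hepatoma cells were transiently transfected with cis-promoter reporter constructs, they were exposed to test chemicals for 24 hours. Reporter RNA was then reverse-transcribed, PCR-amplified, FAM-labeled, HpaI-digested and quantified by capillary electrophoresis.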

[19] = ATG_Sox_CIS: Attagene CIS-FACTORIAL HepG2 Assay for human SRY-box transcription factor (SOX) (AID 2282960); details: HepG2 Attagene cis-factorial SOX reporter, mRNA; actives raise or lower the signal
Outline: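 Using transiently transfected HepG2 cells, reporter transcription driven by cis elements was assessed 24 h after dosing. Signal was fluorescence of capillary-separated RT-PCR products, with DMSO defining baseline activity.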

Measured: AC50

Chain of Bile acid receptor (Homo sapiens) (Q96RI1 whole entry, looked up): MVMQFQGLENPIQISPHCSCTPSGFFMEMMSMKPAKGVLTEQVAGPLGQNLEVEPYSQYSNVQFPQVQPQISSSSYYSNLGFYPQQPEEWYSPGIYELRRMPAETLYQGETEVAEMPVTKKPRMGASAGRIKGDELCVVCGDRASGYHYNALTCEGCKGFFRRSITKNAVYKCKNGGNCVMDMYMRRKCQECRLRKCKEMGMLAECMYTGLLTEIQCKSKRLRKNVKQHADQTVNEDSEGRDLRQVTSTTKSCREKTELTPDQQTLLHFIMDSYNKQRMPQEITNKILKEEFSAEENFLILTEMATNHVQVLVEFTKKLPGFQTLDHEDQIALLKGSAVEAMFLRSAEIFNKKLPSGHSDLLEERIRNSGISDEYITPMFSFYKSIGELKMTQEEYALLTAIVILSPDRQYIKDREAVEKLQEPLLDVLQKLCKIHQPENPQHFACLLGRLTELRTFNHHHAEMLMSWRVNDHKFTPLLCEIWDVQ

O=P(OCCCl)(OCCCl)OCCCl
active: [11] 43.6 µM
not listed: [17] | [18] | [19]
inactive: all other assays above

CCC12COCN1COC2
not listed: [1] | [2] | [18] | [19]
inactive: all other assays above

CCCCC(CC)COC(=O)c1ccc(C(=O)OCC(CC)CCCC)c(C(=O)OCC(CC)CCCC)c1 (stereo unspecified)
not listed: [1] | [4] | [17]
inactive: all other assays above

O=C(Oc1ccc(Br)cc1)N1CCN2CCC1CC2
active: [5] 34.6 µM | [11] 26 µM
not listed: [1] | [9] | [12] | [17] | [18]
inactive: all other assays above

O=[N+]([O-])c1ccc(Oc2ccc(Cl)cc2Cl)cc1
active: [8] 50.1 µM | [9] 22.5 µM | [10] 31.9 µM | [11] 25.8 µM | [12] 27.5 µM | [16] 39.7 µM
not listed: [1] | [4] | [17] | [18]
inactive: all other assays above

CO[C@@H]1[C@H](OC(=O)NC(=O)CCl)CC[C@]2(CO2)[C@H]1[C@@]1(C)O[C@@H]1CC=C(C)C
active: [11] 0.293 µM
not listed: [1] | [4] | [17] | [19]
inactive: all other assays above

c1ccc2c(c1)-c1cccc3cccc-2c13
active: [3] 0.00928 µM | [11] 26 µM
not listed: [1] | [2] | [4] | [17]
inactive: all other assays above

[Cl-].[Cl-].[Hg+2]
active: [5] 33.4 µM | [14] 51 µM
not listed: [1] | [2] | [9] | [18]
inactive: all other assays above
